From PubChem BioAssay (NCATS)
Inconclusive results are not listed. Calls of active or inactive are those of the source. The call rests on the fitted dose curve; in most records, active means well fitted inhibition curve with a large enough effect; inconclusive means small, poorly fitted or top-dose-only effect; inactive means no such curve, though single readings can be large or run the other way.

Key:
[1] = qHTS for Inhibitors of the Aldehyde Dehydrogenase Family (ALDH1A2, ALDH1A3, ALDH2, ALDH3A1) (AID 2061307); further: nearly all actives have a fitted effect of over 50% in size; on Potency: test system not described further here; potency means the concentration at half of the fitted maximal effect; on activity change, negative = inhibition: on the % scale 0 is the no-effect control and ±100 the full control effect
[2] = target: Retinaldehyde dehydrogenase 3 (Homo sapiens) (UniProt P47895); test: qHTS for Inhibitors of the Aldehyde Dehydrogenase Family (ALDH1A3) Confirmatory screens (AID 2061311); further: nearly all actives have a fitted effect of over 60% in size; further: potency means the concentration at half of the fitted maximal effect; on activity change, negative = inhibition: on the % scale 0 is the no-effect control and ±100 the full control effect
[3] = target: Retinal dehydrogenase 2 (Homo sapiens) (UniProt O94788); test: qHTS for Inhibitors of the Aldehyde Dehydrogenase Family (ALDH1A2) Confirmation screens (AID 2061314); further: nearly all actives have a fitted effect of over 65% in size; further: potency means the concentration at half of the fitted maximal effect
[4] = target: Retinaldehyde dehydrogenase 3 (Homo sapiens) (UniProt P47895); test: qHTS for Inhibitors of the Aldehyde Dehydrogenase Family (ALDH1A3) Primary screen (AID 2061315);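 further: plate controls were DMSO vehicle for no effect and reference inhibitor for full effect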
[5] = target: Aldehyde dehydrogenase 1A1 (Homo sapiens) (UniProt P00352); test: qHTS for Inhibitors of the Aldehyde Dehydrogenase Family (ALDH1A1) Confirmatory screens (AID 2061316); further: nearly all actives have a fitted effect of over 65% in size; further: potency means the concentration at half of the fitted maximal effect; on activity change, negative = inhibition: on the % scale 0 is the no-effect control and ±100 the full control effect

Cc1ccc(CCN2C(=O)c3ccc(C(=O)O)cc3C2=O)cc1
inactive: Potency [1] | Potency [2] | Potency [3] | Potency [4]

O=C1Cc2cc(S(=O)(=O)N3CCN(c4ccc(F)cc4)CC3)ccc2N1
inactive: Potency [1] | Potency [2] | Potency [3] | Potency [4]

COc1ccc(C2=Nn3c(nnc3-c3ccccc3OC)SC2)cc1OC1CCCC1
active: Potency [1] 15.8 µM | Potency [2] 22.4 µM | Potency [3] 6.34 µM
inactive: Potency [4]

COc1ccc(-c2nc(CCNC(=O)c3c(F)cccc3Cl)cs2)cc1
inactive: Potency [1] | Potency [2] | Potency [3] | Potency [5]

CC(C)(C)c1ccc(S(=O)(=O)c2cnc(SCC(=O)Nc3ccc(F)c(Cl)c3)[nH]c2=O)cc1
active: Potency [1] 12.7 µM | Potency [3] 14.2 µM | Potency [5] 0.634 µM
inactive: Potency [2] | Potency [4]

COc1ccc(C2Nc3ccccc3C(=O)N2Cc2ccco2)cc1COc1ccc(N)cc1 (stereo not drawn)
inactive: activity change, negative = inhibition [2] -17.5% [at 0.022 µM] | Potency [4]
active: Potency [1] 1.79 µM | Potency [3] 4.49 µM | Potency [5] 1.79 µM

Cc1ccc(S(=O)(=O)Nc2cnccc2C(=O)Nc2nc(C(=O)O)cs2)cc1
active: Potency [2] 20.1 µM
inactive: Potency [1] | Potency [3] | Potency [4]

COc1cc(NS(=O)(=O)c2cccc([N+](=O)[O-])c2)c2ncccc2c1
active: Potency [1] 11.3 µM | Potency [2] 5.65 µM | Potency [3] 3.18 µM

O=C(C1CCN(Cc2ccccc2-c2ccccc2F)CC1)N1CCN(Cc2ccccc2)CC1
inactive: Potency [1] | Potency [2] | Potency [3]

CC(=O)c1c(C)n(-c2ccc(Cl)cc2)c2ccc(OC(=O)COc3ccccc3)cc12
inactive: Potency [1] | Potency [2] | Potency [3] | Potency [5]

CCOC(=O)c1[nH]c2c(c1C)C(=S)CC(c1ccco1)C2 (stereo not drawn)
inactive: Potency [4]
active: Potency [1] 8.96 µM | Potency [2] 12.7 µM | Potency [3] 12.7 µM | Potency [5] 2.01 µM

COc1ccc(Cl)cc1C(=O)NCc1nnc2cc(-c3nc(C)no3)ccn12
inactive: Potency [1] | Potency [2] | Potency [3] | Potency [5]

Cc1ccc(-c2cccc(C=O)c2)c(C)c1
inactive: Potency [1] | Potency [2] | Potency [3] | Potency [5]

O=C(Cc1ccc(F)cc1)Nc1cccc(-c2nc3cccnc3s2)c1
inactive: Potency [1] | Potency [2] | Potency [3] | Potency [5]

COc1ccc(-n2c(C)c(C(C)=O)c3cc(OC(=O)COc4ccccc4)ccc32)cc1
inactive: Potency [1] | Potency [2] | Potency [3] | Potency [5]

Cc1cc(C)cc(-c2ccccc2C=O)c1
inactive: Potency [1] | Potency [2] | Potency [3] | Potency [5]

Cc1cccc(-c2ccccc2C=O)c1
inactive: Potency [1] | Potency [2] | Potency [3] | Potency [5]

Nc1cc(S(=O)(=O)N2CCN(S(=O)(=O)c3ccc4c(c3)OCCO4)CC2)ccn1
inactive: Potency [1] | activity change, negative = inhibition [2] -14.1% [at 0.022 µM] | Potency [4]

Cc1cc(NC(=O)Nc2nnc(-c3ccncc3)s2)ccc1Br
active: Potency [1] 11.3 µM | Potency [5] 12.7 µM
inactive: Potency [2] | Potency [4]

CCn1cnc2c(Nc3ccc(CC(=O)N=C(N)N)cc3)nc(C#N)nc21
inactive: Potency [1] | Potency [2] | Potency [4] | Potency [5]

CC(=O)N1CCN(c2ccc(NCc3ccc(Br)o3)cc2)CC1
active: Potency [1] 10.1 µM | Potency [2] 17.9 µM | Potency [3] 12.7 µM | Potency [5] 10.1 µM

COc1cc(O)c(C(CC(=O)N2C[C@H](C)C[C@H](C)C2)c2ccc3c(c2)OCO3)c(OC)c1 (stereo partly drawn)
inactive: Potency [1] | Potency [2] | Potency [4]

CN1CCN(C(=O)c2cccc(-c3ccc(CNc4ccc(N5CCN(C(=O)OC(C)(C)C)CC5)cc4)o3)c2)CC1
inactive: Potency [1] | Potency [2] | Potency [4]

COc1cccc(S(=O)(=O)NC2CCN(C#N)C2)c1 (stereo not drawn)
inactive: Potency [1] | Potency [2] | Potency [4] | Potency [5]

Cc1cc(C)cc(-c2ccc(C=O)cc2)c1
inactive: Potency [1] | Potency [2] | Potency [3] | Potency [5]

Cc1ccsc1CN(C)c1ncnc2ccc(-c3oc(-c4ccccc4)nc3C)cc12
active: Potency [1] 12.6 µM | Potency [2] 14.1 µM
inactive: Potency [4]

CCOC(=O)c1c(C)n(-c2ccc(OC)cc2)c2ccc(OC(=O)COc3ccccc3)cc12
inactive: Potency [1] | Potency [2] | Potency [3] | Potency [5]

O=C(Nc1ncc(Cc2ccc(C(F)(F)F)cc2)s1)c1ccc(-c2ccccc2[N+](=O)[O-])o1
active: Potency [1] 12.7 µM | Potency [2] 11.3 µM | Potency [3] 25.2 µM | Potency [5] 6.34 µM

N#CNC(=O)c1ccc(-n2cccc2/C=C2\NC(=O)N(CC(=O)Nc3ccc(F)cc3)C2=O)cc1
active: Potency [1] 4 µM
inactive: Potency [2] | Potency [4] | Potency [5]
